Laboratory results from PubChem BioAssay (Tox21).
Several values for one entry are separate records, joined by “and”; a condition that tells them apart may be missing. Identical values can stand only once. Results filed as inconclusive are left out. A call without a number means that no potency is given here. Some structures have more than one record in an assay (separate samples or runs), and their calls can disagree. Activity calls are given as the source filed them. Unless noted, calls follow the shape of the full dose curve.

Key:
[1] = Nuclear factor erythroid 2-related factor 2/antioxidant responsive element (Nrf2/ARE) small molecule agonists: qHTS cell viability counter screen in human keratinocytes (AID 1919968; active = well fitted cell-killing curve with a large enough effect in the repeat runs; also: nearly all actives have a fitted effect of over 55% in size; also: potency is read from the fitted curve at half-maximal effect)
In short: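 HaCaT ARE reporter line, 1,500 cells/well; 5 h settle, 37 C/5% CO2; cpd in DMSO pinned; 23 h exposure; CellTiter-Fluor, 1 h; fluorescence.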

[2] = Nuclear factor erythroid 2-related factor 2/antioxidant responsive element (Nrf2/ARE) small molecule agonists: luciferase reporter gene qHTS assay in human keratinocytes (AID 1919969); also: nearly all actives have a fitted effect of over 35% in size; also: potency is read from the fitted curve at half-maximal effect
[3] = target: Gonadotropin-releasing hormone receptor (Homo sapiens) (UniProt P30968); assay: Human gonadotropin-releasing hormone receptor (GnRHR) small molecule agonists, calcium flux assay in GnRHR-HEK293 cells (AID 1920063); also: nearly all actives have a fitted effect of over 35% in size; also: potency is read from the fitted curve at half-maximal effect
In short: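 GnRHR-HEK293, 1500 cells/well, 18 h 37 C/5% CO2; Ca dye 1 h 37 C; cpd pinned (DMSO), agonist mode; kinetic FL 480/540, 3 min, 1 s reads; 15 conc, n=3.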

[4] = G protein-coupled receptor (GPCR) small molecule agonists, calcium flux assay: HEK293 wild type cell line counter screen (AID 1920065)
In short: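 Kinetic fluorescence at Ex/Em 480/540, recorded every second over 3 min, served as the read-out after compound addition. Each compound was tested at 15 concentrations in triplicate on cells pre-loaded with calcium dye for 1 h.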

[5] = p53 small molecule agonists, cell-based qHTS assay with human liver microsomes (AID 1963577)
In short: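 Fluorescence of the beta-lactamase reporter in p53RE-bla cells, detected with LiveBLAzer substrate (2 h, room temperature, dark), served as the read-out after 16 h compound exposure at 37 C with human liver microsomes and NADPH, each 0.5 mg/mL final.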

[6] = p53 small molecule agonists, cell-based qHTS assay with rat liver microsomes (AID 1963578)
In short: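 Cells carrying a p53 response element–beta-lactamase reporter were plated and rested 5 h, then dosed with compound in DMSO plus rat liver microsomes and NADPH, each at 0.5 mg/mL final. After 16 h at 37 C, LiveBLAzer substrate was added for 2 h.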

[7] = p53 small molecule agonists, cell-based qHTS assay with human liver microsomes: qHTS cell viability counter screen (AID 1963579); also: nearly all actives have a fitted effect of over 45% in size; also: potency is read from the fitted curve at half-maximal effect
In short: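 Cytotoxicity counter screen: p53RE-bla, 4,000 cells/well; 5 h settle, 37 C/5% CO2; cpd + HLM 0.5 mg/mL + NADPH 0.5 mg/mL (final); 16 h, 37 C; CellTiter-Glo, 30 min RT, luminescence.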

[8] = p53 small molecule agonists, cell-based qHTS assay with rat liver microsomes: qHTS cell viability counter screen (AID 1963580); also: nearly all actives have a fitted effect of over 45% in size; also: potency is read from the fitted curve at half-maximal effect
In short: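 Intracellular ATP, by CellTiter-Glo luminescence, defines viability. HCT-116 p53RE-bla cells, 4,000 per well, were compound-treated in the presence of rat liver microsomes and NADPH for 16 h at 37 C.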

[9] = p53 small molecule agonists, cell-based qHTS assay: qHTS cell viability counter screen (AID 1963581); also: nearly all actives have a fitted effect of over 45% in size; also: potency is read from the fitted curve at half-maximal effect
In short: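 HCT-116 p53RE-bla cells, 4,000/well, plated 5 h before compound pin transfer; 16 h at 37 C; bla substrate 2 h RT; then CellTiter-Glo, 30 min RT, luminescence.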

[10] = p53 small molecule agonists, cell-based qHTS assay (AID 1963582; active = well fitted activation curve with a large enough effect in the signal ratio in the repeat runs, not every such curve was filed as active; the % refers to the signal ratio)
In short: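 Reporter line: p53RE-bla. Pre-incubation 5 h, 37 C, 5% CO2; compound (DMSO, pin tool) 16 h, 37 C; B/G FRET substrate 2 h RT; fluorescence intensity read.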

[11] = target: 5-hydroxytryptamine receptor 2A (Homo sapiens) (UniProt P28223); assay: 5-hydroxytryptamine receptor 2A (HTR2A) small molecule antagonists, cell-based qHTS assay (AID 1963586); also: nearly all actives have a fitted effect of over 45% in size; also: potency is read from the fitted curve at half-maximal effect
In short: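 Antagonist-mode intracellular calcium assay: DOI (4 nM) added after 5 min compound pre-incubation at room temperature to dye-loaded HTR2A-CHO cells. Fluorescence followed for 3 min, sampled every second.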

[12] = target: 5-hydroxytryptamine receptor 2A (Homo sapiens) (UniProt P28223); assay: 5-hydroxytryptamine receptor 2A (HTR2A) small molecule agonists, cell-based qHTS assay (AID 1963587); also: nearly all actives have a fitted effect of over 30% in size; also: potency is read from the fitted curve at half-maximal effect
In short: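 Kinetic calcium-flux fluorescence (2 min, 1 sec intervals) after compound addition in agonist mode. HTR2A-CHO cells were cultured 18 h, then dye-loaded 1 h at 37 C.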

[13] = target: Muscarinic acetylcholine receptor M1 (Homo sapiens) (UniProt P11229); assay: Cholinergic receptor muscarinic 1 (CHRM1) small molecule antagonists, cell-based qHTS assay (AID 1963588); also: nearly all actives have a fitted effect of over 40% in size; also: potency is read from the fitted curve at half-maximal effect
In short: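 CHRM1-CHO calcium-flux assay, antagonist mode. Cells were seeded 18 h, dye-loaded 1 h at 37 C and given compound for 5 min at RT, then acetylcholine was added at 50nM. FDSS fluorescence was read 3 min; 15 concentrations, three runs.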

[14] = target: Muscarinic acetylcholine receptor M1 (Homo sapiens) (UniProt P11229); assay: Cholinergic receptor muscarinic 1 (CHRM1) small molecule agonists, cell-based qHTS assay (AID 1963589); also: nearly all actives have a fitted effect of over 35% in size
In short: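 Human M1 in stable CHO line; 18 h plating, 1 h dye load 37 C; cpd added (agonist mode); Ca2+ fluorescence kinetic read, 1 s intervals; 15 conc, 3 runs.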

[15] = cAMP Responsive Elements (CRE) small molecule agonists, cell-based qHTS assay (AID 1963590)
In short: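 HEK 293T CRE-bla, 2,000 cells/well, 18 h preincubation 37 C/5% CO2; cpds (DMSO) pinned, 3 h; LiveBLAzer B/G FRET substrate, 2 h RT.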

[16] = cAMP Responsive Elements (CRE) small molecule antagonists, cell-based qHTS assay (AID 1963591; active = well fitted inhibition curve with a large enough effect in the signal ratio in the repeat runs, not every such curve was filed as active; the % refers to the signal ratio)
In short: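 Beta-lactamase reporter read by FRET substrate (LiveBLAzer B/G) after 2 h at room temperature. CRE-bla HEK293T cells had received compound plus 0.25 uM (final) NKH477 for 3 h at 37 °C.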

[17] = target: Beta-2 adrenergic receptor (Homo sapiens) (UniProt P07550); assay: Adrenergic beta2 receptor (ADRB2) small molecule antagonists, cell-based qHTS assay (AID 1963592); also: series mostly up to about 92 µM; nearly all actives have a fitted effect of over 50% in size
In short: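 Cells (CHO, stable ADRB2 overexpression) incubated 18-20hr at 37C; compounds added from DMSO; agonist mix (1nM isoproterenol, 100uM IBMX, 25uM Ro-20-1724) added; 0.5hr RT; d2-cAMP and anti-cAMP-cryptate added; 1hr RT; 665/615 nm read.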

[18] = target: D(2) dopamine receptor (Homo sapiens) (UniProt P14416); assay: Dopamine D2 receptor (DRD2) small molecule agonists, cell-based qHTS assay (AID 1963594); also: nearly all actives have a fitted effect of over 35% in size
In short: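 cAMP accumulation in DRD2-HEK293 cells measured by HTRF after 1 h detection; compounds added 10 min before NKH477 (200nM […]) forskolin-analogue stimulation, 30 min at room temperature, with Ro20-1724 present at 0.1 mM final.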

[19] = target: D(2) dopamine receptor (Homo sapiens) (UniProt P14416); assay: Dopamine D2 receptor (DRD2) small molecule antagonists, cell-based qHTS assay (AID 1963595; active = well fitted inhibition curve with a large enough effect in the signal ratio in the repeat runs, with a control signal flat; the % refers to the signal ratio)
In short: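 HEK293 cells stably expressing DRD2 were preincubated with 0.1 mM Ro20-1724, then with compound for 10 min at room temperature. Cells were stimulated with 200 nM NKH477 plus 12 nM quinpirole for 30 min, and cAMP was read by HTRF.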

[20] = target: Beta-2 adrenergic receptor (Homo sapiens) (UniProt P07550); assay: Adrenergic beta2 receptor (ADRB2) small molecule agonists, cell-based qHTS assay (AID 1963593);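 also: CHO cells stably overexpressing human ADRB2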
In short: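 CHO cells stably over-expressing ADRB2 were plated overnight at 37C, then dosed with compounds plus a stimulation mix containing 100uM IBMX and 25uM Ro-20-1724 for 0.5hr at room temperature. cAMP was measured by HTRF competition, 1hr.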

Chain of Gonadotropin-releasing hormone receptor (Homo sapiens) (P30968 whole entry, looked up): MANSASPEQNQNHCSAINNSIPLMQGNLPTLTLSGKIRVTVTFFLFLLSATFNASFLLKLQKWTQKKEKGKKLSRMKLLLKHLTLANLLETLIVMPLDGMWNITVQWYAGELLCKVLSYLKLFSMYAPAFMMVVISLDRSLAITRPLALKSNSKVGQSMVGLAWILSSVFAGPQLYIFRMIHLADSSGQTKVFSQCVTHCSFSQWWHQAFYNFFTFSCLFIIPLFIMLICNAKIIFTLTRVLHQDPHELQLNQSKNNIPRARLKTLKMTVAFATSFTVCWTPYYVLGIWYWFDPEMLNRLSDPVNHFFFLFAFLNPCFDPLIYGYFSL
Chain of 5-hydroxytryptamine receptor 2A (Homo sapiens) (P28223 whole entry, looked up): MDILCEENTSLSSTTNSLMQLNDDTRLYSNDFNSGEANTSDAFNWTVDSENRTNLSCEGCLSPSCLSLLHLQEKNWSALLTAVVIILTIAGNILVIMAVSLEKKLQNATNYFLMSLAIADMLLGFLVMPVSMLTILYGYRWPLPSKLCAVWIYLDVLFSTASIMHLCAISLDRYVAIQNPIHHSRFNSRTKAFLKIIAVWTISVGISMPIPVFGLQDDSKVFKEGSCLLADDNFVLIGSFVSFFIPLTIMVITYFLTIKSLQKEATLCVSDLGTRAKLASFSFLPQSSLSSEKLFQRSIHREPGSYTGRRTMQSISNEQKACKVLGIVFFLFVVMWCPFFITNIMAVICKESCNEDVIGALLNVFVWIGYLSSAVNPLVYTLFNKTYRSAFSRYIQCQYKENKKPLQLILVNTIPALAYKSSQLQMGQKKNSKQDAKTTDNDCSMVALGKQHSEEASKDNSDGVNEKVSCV
Chain of D(2) dopamine receptor (Homo sapiens) (P14416 whole entry, looked up): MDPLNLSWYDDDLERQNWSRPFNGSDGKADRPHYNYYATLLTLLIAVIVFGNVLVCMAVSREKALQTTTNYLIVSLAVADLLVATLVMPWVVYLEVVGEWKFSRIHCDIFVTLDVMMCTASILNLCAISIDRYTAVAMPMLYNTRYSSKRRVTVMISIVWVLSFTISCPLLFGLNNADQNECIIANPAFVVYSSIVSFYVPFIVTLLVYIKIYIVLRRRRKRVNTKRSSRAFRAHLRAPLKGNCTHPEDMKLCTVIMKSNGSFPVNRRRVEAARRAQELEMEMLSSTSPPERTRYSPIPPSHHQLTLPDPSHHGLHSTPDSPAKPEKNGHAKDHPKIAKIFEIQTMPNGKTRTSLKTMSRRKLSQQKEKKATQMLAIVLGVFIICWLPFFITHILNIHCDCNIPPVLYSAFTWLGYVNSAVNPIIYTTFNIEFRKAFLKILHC
Chain of Beta-2 adrenergic receptor (Homo sapiens) (P07550 whole entry, looked up): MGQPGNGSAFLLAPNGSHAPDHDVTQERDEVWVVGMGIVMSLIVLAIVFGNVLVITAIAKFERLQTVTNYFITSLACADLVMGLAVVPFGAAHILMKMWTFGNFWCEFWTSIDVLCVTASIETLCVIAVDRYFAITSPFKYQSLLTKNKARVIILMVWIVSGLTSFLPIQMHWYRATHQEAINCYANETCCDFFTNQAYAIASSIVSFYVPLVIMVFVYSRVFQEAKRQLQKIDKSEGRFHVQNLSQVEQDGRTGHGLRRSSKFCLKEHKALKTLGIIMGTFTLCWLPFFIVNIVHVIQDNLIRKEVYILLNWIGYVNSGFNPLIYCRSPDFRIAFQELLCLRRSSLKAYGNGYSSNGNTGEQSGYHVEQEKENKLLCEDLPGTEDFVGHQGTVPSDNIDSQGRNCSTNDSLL
Chain of Muscarinic acetylcholine receptor M1 (Homo sapiens) (P11229 whole entry, looked up): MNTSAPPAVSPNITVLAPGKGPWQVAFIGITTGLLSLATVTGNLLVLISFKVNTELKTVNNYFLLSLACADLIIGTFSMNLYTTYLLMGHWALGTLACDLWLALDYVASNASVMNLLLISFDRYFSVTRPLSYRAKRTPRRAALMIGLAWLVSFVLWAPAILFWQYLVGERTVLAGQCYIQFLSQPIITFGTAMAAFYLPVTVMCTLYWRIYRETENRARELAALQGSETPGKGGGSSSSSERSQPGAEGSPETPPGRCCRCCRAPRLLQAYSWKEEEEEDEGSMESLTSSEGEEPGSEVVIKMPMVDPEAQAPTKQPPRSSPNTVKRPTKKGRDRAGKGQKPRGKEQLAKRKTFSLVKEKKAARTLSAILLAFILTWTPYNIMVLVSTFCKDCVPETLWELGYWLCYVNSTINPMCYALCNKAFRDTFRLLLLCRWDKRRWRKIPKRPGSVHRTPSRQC

Structure (SMILES) | Potency [1] | Potency [2] | Potency [3] | Potency [4] | Potency [5] | Potency [6] | Potency [7] | Potency [8] | Potency [9] | Potency [10] | Potency [11] | Potency [12] | Potency [13] | Potency [14] | Potency [15] | Potency [16] | Potency [17] | Potency [18] | Potency [19] | Potency [20]
COc1cc(C(=S)N2CCOCC2)cc(OC)c1OC | inactive | inactive | inactive | inactive | inactive | inactive | inactive | inactive | inactive | inactive | inactive | inactive | inactive | inactive | inactive | inactive | inactive | inactive | inactive | 
O=C(O)c1cc2ccccc2nc1C(=O)O | inactive | 17.2 µM (active) | inactive | inactive | inactive | inactive | inactive | inactive | inactive |  | inactive | inactive | inactive | inactive | inactive | inactive | inactive | inactive |  | 
BrC1CCC(Br)C(Br)CCC(Br)C(Br)CCC1Br (configuration not stated) | 17.2 µM (active) | 9.65 µM (active) and 16.3 µM (active) | inactive | inactive | inactive | inactive | inactive | inactive | inactive |  | inactive | inactive | inactive | inactive | inactive | inactive | inactive | inactive |  | 
CC(C)CCCCCCc1ccc(O)cc1 | 6.22 µM (active) | 2.48 µM (active) and inactive | inactive | inactive | inactive | inactive | 41.5 µM (active) | 18.5 µM (active) | 45.8 µM (active) |  | 34 µM (active) | 44.4 µM (active) and 49 µM (active) | inactive | inactive |  |  | inactive | inactive |  | 
Cc1ncc(CO)c(CN)c1O | inactive | inactive | inactive | inactive | inactive | inactive | inactive | inactive | inactive | inactive | inactive | inactive | inactive | inactive | inactive | inactive | inactive | inactive | inactive | 
CCC(=O)Nc1cccc(N)c1 | inactive | inactive | inactive | inactive | inactive | inactive | inactive | inactive | inactive | inactive | inactive | inactive | inactive | inactive | inactive | inactive | inactive | inactive | inactive | 
C1=CCC2CC=CC2C1 (configuration not stated) | inactive | inactive | inactive | inactive | inactive | inactive | inactive | inactive | inactive | inactive | inactive | inactive |  | inactive |  | inactive | inactive | inactive | inactive | inactive
O=C1OC(CN2CCOCC2)CN1/N=C/c1ccc([N+](=O)[O-])o1 (configuration not stated) | inactive | inactive | inactive | inactive | inactive | inactive | inactive | inactive | inactive | inactive | inactive | inactive | inactive | inactive |  | inactive | inactive | inactive | inactive | inactive
C=C(CC)C(=O)c1ccc(OCC(=O)O)c(Cl)c1Cl | inactive | 24.2 µM (active) and 29.8 µM (active) | inactive | inactive | inactive | inactive | inactive | inactive | inactive |  |  |  |  |  |  |  | inactive | inactive | inactive | inactive
CCCCCCCCCCCCCCCC[N+](C)(C)CC | 54.6 µM (active) | inactive | 13.8 µM (active) | inactive | inactive | inactive | 45.9 µM (active) and inactive | inactive | inactive | inactive | 13.3 µM (active) and 11.6 µM (active) | 43.8 µM (active) | 422 nM (active) and 65 nM (active) | inactive |  |  | inactive | inactive | inactive | 
O=C(O)CSCC(=O)NC1CCSC1=O (configuration not stated) | inactive | inactive | inactive | inactive | inactive | inactive | inactive | inactive | inactive | inactive | inactive | inactive | inactive | inactive |  | inactive | inactive |  | inactive | inactive
C[C@H]1C[C@H](O)c2ccsc2S1(=O)=O | inactive | inactive | inactive | inactive | inactive | inactive | inactive | inactive | inactive | inactive | inactive | inactive | inactive | inactive | inactive |  | inactive | inactive | inactive | inactive
CC(C)(c1cc(Br)c(OCC(Br)CBr)c(Br)c1)c1cc(Br)c(OCC(Br)CBr)c(Br)c1 (configuration not stated) | inactive | inactive | inactive | inactive | inactive | inactive | inactive | inactive | inactive |  |  | inactive | inactive | inactive | inactive | inactive | inactive | inactive | inactive | inactive
C=C(C)C(=O)NCCCN(C)C | inactive | inactive | inactive | inactive | inactive | inactive | inactive | inactive | inactive | inactive | inactive | inactive | inactive | inactive | inactive |  | inactive | inactive | inactive | inactive
